Results reported in PubChem BioAssay (NCI).
This is part of a sample that, as a whole, favours compounds with a hit. Of some 79,000 tested, about 15% had one in any assay. A number with no mark means an inactive call. Calls of active or inactive are those of the source. No stated cut-off is given here; in the data, active means growth inhibition above about 70%; inactive means the rest.

Key:
[1] = NCI Yeast Anticancer Drug Screen. Data for the rad50 strain (AID 155);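 further: 0% = growth of vehicle-only cultures of the same strain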; settings: S. cerevisiae rad50 strain growth inhibition; at 50.0 µM; hits give high values
How it was run: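 Readout: growth inhibition relative to vehicle-treated cultures. Compound exposure was carried out in a genetically defined yeast strain deficient in DNA damage repair.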

[2] = NCI Yeast Anticancer Drug Screen. Data for the mec2-1 strain (AID 157); settings: S. cerevisiae mec2-1 strain, at 50.0 µM, hits give high values
How it was run: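 Test agents were screened against the mec2-1 yeast strain, with defined DNA repair or cell cycle alteration. Growth was scored as inhibition against vehicle-only controls.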

[3] = NCI Yeast Anticancer Drug Screen. Data for the sgs1 mgt1 strain (AID 161);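 further: 0% = growth of cultures given vehicle only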; settings: S. cerevisiae sgs1 mgt1 strain, at 50.0 µM, hits give high values
How it was run: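 Genetically altered yeast, compound exposure, growth inhibition relative to vehicle.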

[4] = NCI Yeast Anticancer Drug Screen. Data for the cln2 rad14 strain (AID 165);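 further: 0% = growth equal to vehicle treated cultures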; settings: S. cerevisiae cln2 rad14 strain, at 50.0 µM, hits give high values
How it was run: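 Growth of compound-exposed yeast (cln2 rad14 genotype) measured and expressed as inhibition relative to vehicle.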

[5] = NCI Yeast Anticancer Drug Screen. Data for the bub3 strain (AID 167); settings: S. cerevisiae bub3 mutant strain, at 50.0 µM, hits give high values
How it was run: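 Readout: yeast growth inhibition, expressed relative to vehicle-only wells. The test organism is a mutant strain from a panel with lesions in DNA repair or checkpoint genes.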

[6] = NCI Yeast Anticancer Drug Screen. Data for the mlh1 rad18 strain (AID 175); settings: S. cerevisiae mlh1 rad18 strain growth inhibition; at 50.0 µM; hits give high values
How it was run: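 In this whole-cell yeast screen, a strain with altered DNA damage repair is challenged with compound, and its growth is measured against matched vehicle-treated controls.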

Row | SMILES | growth inhibition [1] | growth inhibition [2] | growth inhibition [3] | growth inhibition [4] | growth inhibition [5] | growth inhibition [6]
1 | FC(F)(F)c1cc(-c2ccc(C3Nc4ccccc4-n4cccc43)o2)cc(C(F)(F)F)c1 (configuration not stated) | 11.7% | -23.4% | 24.2% | 6.65% | 25.4% | 30.3%
2 | CN1CN(C(=O)N2CN(C)C(=O)N(C)C2)CN(C)C1=O | -10.8% | -13.6% | -23.6% | 3.45% | -14.2% | -37.4%
3 | COC(=O)[C@]1(C)CCC[C@]2(C)c3ccc(C(C)=O)cc3C(=O)C[C@@H]12 | -1.5% | -10.8% | 9.5% | -31.6% | -8.5% | -15.1%
4 | CC(=O)Nc1ccc(/C=N/Nc2ccccc2)cc1 | 97.9% (active) | 98.8% (active) | 98.5% (active) | 96.6% (active) | 98.5% (active) | 98.7% (active)
5 | CCC(CO)Nc1nc2c(Cl)cc(Cl)cc2c2ccccc12 (configuration not stated) | 11.1% | 1.55% | 18.4% | -12.3% | 12% | 41.2%
6 | C=CCNC(=O)/C=C/C(=O)O | -8.15% | 6.85% | 0.35% | 4.45% | 12.5% | 6.15%
7 | O=C1OCC(c2ccccc2)(c2ccccc2)C(=O)N1O | 18.4% | -2.1% | 3.95% | 13.2% | 5.65% | 16.5%
8 | COc1ccc(Cl)cc1C(O)CN1CCCCC1 (configuration not stated) | -8.35% | -11.9% | -11.2% | -37.5% | 0.45% | -6.3%
9 | CC1(O)CC2C(CC1SC1CC3C(CC1(C)O)C3(C)C)C2(C)C (configuration not stated) | -48.3% | -33.5% | -45.8% | -26.4% | -51.7% | -33%
10 | COC1C(OC(N)=O)C(O)C(Oc2ccc3c(O)c(NC(=O)c4ccc(O)c(CC=C(C)C)c4)c(=O)oc3c2C)OC1(C)C (configuration not stated) | 7.2% | -23.4% | 1.7% | -6.1% | 9.1% | 26.4%
11 | CN(C=O)c1ccccc1 | 3.6% | 1.8% | 6.15% | 11.7% | 2.05% | 3.05%
12 | O=[N+]([O-])c1ccc(OP2(Oc3ccc([N+](=O)[O-])cc3)=NP(Oc3ccc([N+](=O)[O-])cc3)(Oc3ccc([N+](=O)[O-])cc3)=NP(Oc3ccc([N+](=O)[O-])cc3)(Oc3ccc([N+](=O)[O-])cc3)=NP(Oc3ccc([N+](=O)[O-])cc3)(Oc3ccc([N+](=O)[O-])cc3)=N2)cc1 | -4.5% | -7.9% | -6.35% | -3.7% | -1.65% | -17.2%
13 | O=C(Cl)CNS(=O)(=O)c1ccccc1 | 5.45% | 5.1% | 1% | 15.8% | 6.4% | 1.45%
14 | CC(C)(C)CC(=O)Nc1ccccc1 | 28.9% | -4.15% | -17.1% | 13.7% | -8.9% | 9.25%
15 | CC1/C(=N/Nc2ccc([N+](=O)[O-])cc2)CC2C3(C)CCC2(C(C)C(=O)O)C(=O)C13 (configuration not stated) | 78% (active) | 33.4% | 83.5% (active) | 45.7% | 44.8% | 88.7% (active)
16 | Cc1cc(=O)n2c(n1)sc1ccc3ccccc3c12 | 12% | -11.8% | 3.1% | 12.8% | -12.8% | 33.9%
17 | CC(C)/C=C(/CC(C)C)C(CCC(=O)Nc1ccccc1)C(=O)Nc1ccccc1 (configuration not stated) | 7.9% | 27.7% | 4.1% | 10% | 1.8% | 35.2%
18 | c1ccc(N2CCN(C(c3cccs3)N3CCN(c4ccccc4)CC3)CC2)cc1 | 7.35% | 8.9% | 0.8% | -4.15% | -5.5% | 19.1%
19 | C[N+](C)(C)N=C1CCCCC1 | 10.9% | -3.6% | -11.3% | 7.5% | -2.6% | -16.8%
20 | O=c1[nH]cnc2sc3c(c12)CCC3 | 30.6% | 6.9% | 14.2% | 13.4% | 3.1% | 1.55%
21 | S=C(Cc1ccccc1)Nc1ccccc1 | 12.1% | -18.5% | 14.1% | -22.9% | -25.4% | 3.3%

Row | SMILES | growth inhibition [1] | growth inhibition [2] | growth inhibition [3] | growth inhibition [4] | growth inhibition [5] | growth inhibition [6]
22 | OCCCN=C1CCCCC1 | -3.4% | -10.3% | -35.5% | -54.4% | -11% | -13.3%
23 | CC(=O)CC(=O)Nc1ccccc1[N+](=O)[O-] | -7.05% | -24.4% | -0.65% | 15.9% | 7.05% | -9.65%
24 | O=c1[nH]nnc2cc(Cl)ccc12 | 0% | 6.15% | -4.65% | -12.2% | 2% | -1.3%
25 | CC1OC(OCC2OC(Oc3ccc4c(=O)c(-c5ccc6c(c5)OCO6)coc4c3)C(O)C(O)C2O)C(O)C(O)C1O (configuration not stated) | 15.1% | 3.15% | 12.6% | 28.1% | 20.4% | 8.85%
26 | COc1ccc(/C=N/Nc2nc3ccccc3s2)cc1 | 7.9% | -3.15% | -3.15% | -41.4% | 1% | 25.6%
27 | CCCCCOC(=S)S.[Ag] | -5.65% | -15.2% | -1.55% | 13.2% | -16.2% | -8.4%
28 | CCOC(=O)C1CN(CCCN2CC(C(=O)OCC)C(=O)C2=O)C(=O)C1=O (configuration not stated) | 9.9% | 7.25% | 3.5% | 24.1% | 9.95% | -3.95%
29 | C[N+](C)(CCNCC(N)=O)CC(N)=O | -17.6% | -4.2% | -19.1% | -9.95% | 5.15% | -1.5%
30 | Cc1ccc2c(c1)C=C/C(=C/c1cc[n+](C)c3ccccc13)N2C | -7.95% | -22.2% | 13.3% | -1.05% | -5.8% | 1.55%
31 | N=c1sc2ccccc2n1CC(=O)O | 2.2% | -16.5% | -13.3% | -22.6% | 3.85% | -41.2%
32 | CC(=O)Oc1ccc(C(c2ccc(OC(C)=O)cc2)c2ccccn2)cc1 | 18.3% | -0.6% | -9.25% | -62.4% | -40.9% | -22.9%
33 | Cc1ccc(NC(=O)OCC2CC3C=CC2C3)cc1 (configuration not stated) | 95.5% (active) | 98.8% (active) | 99% (active) | 96.3% (active) | 95.2% (active) | 97.7% (active)
34 | Cc1c(C(=O)CC2OC(=O)C(Cl)=C2Cl)c2ccccc2n1C(=O)Nc1ccc(Cl)cc1 (configuration not stated) | 15.8% | -6.75% | 11.1% | -32.4% | 5.05% | 5.3%
35 | CCCCC(=O)N/N=C/c1c[nH]c2ccc(Br)cc12 | 4.3% | 6.05% | -9.1% | 0.85% | 12.9% | 0.05%
36 | CCOc1ccccc1NC(=O)Nc1cccc(C(F)(F)F)c1 | 68.8% | 60.5% | 76% (active) | 72.3% (active) | 76% (active) | 88.9% (active)
37 | CCCCCCCCCCCCCCNC(=O)C(C)O (configuration not stated) | 2% | -23.8% | -15.7% | -35.2% | 11.3% | -2.2%
38 | Cc1c(C)c(C)c(CC2(C)CSC2)c(CC2(C)CSC2)c1C | -1.65% | -20.2% | -12.6% | 14.6% | -41.8% | 10.9%
39 | CC(=O)/C=c1\[nH]/c(=C\C=C\c2ccccc2)c(=O)n1/C=C1\C(=O)Oc2ccccc2C1=O | -39.4% | 7.1% | 4.6% | 24.6% | -18.1% | -46%
40 | Cn1ccc2c(C(=O)c3ccccc3)cccc2c1=O | 7.75% | -5.7% | -4.75% | 9.7% | 0.5% | -10.5%
41 | CC(=O)NC1CCC(Cc2ccccc2)CC1 (configuration not stated) | 6.2% | -7.65% | -11.3% | -93.3% | -22.3% | -3.9%
42 | O=C1CSc2ccnc(=O)n21 | -0.1% | -10% | 16.7% | 11.1% | -9.8% | -8.1%
